CBFb-RUNX1 inh: blocks binding between human CBF-beta and RUNX1. AID 1477. 230,000 tested, under 10 active. Q01196+Q13951. Potency, µM (series often up to 59.8 µM), usual class: inhibitors. AlphaScreen CBFb-His/RUNX1-biotin binding, biochemical
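Inhibition was taken as any reduction in AlphaScreen signal from the CBF-beta–RUNX1 pair (His and biotin tags, 30 nM each), measured after compound (15 min) and bead (90 min) incubations at room temperature.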
ALDH1A1 inh: blocks purified human ALDH1A1 activity | Potency, µM (top dose mostly 75.3 µM), most hits filed as inhibitors | Purified ALDH1A1, NADH fluorescence, propionaldehyde substrate | actives 7.3% (n = 220,000); active means well fitted inhibition curve with a large enough effect, not every such curve was filed as active; inconclusive means small, poorly fitted or top-dose-only effect, or another doubt; inactive means no such curve, though single readings can be large or run the other way
Target sequence (P00352 whole entry, looked up): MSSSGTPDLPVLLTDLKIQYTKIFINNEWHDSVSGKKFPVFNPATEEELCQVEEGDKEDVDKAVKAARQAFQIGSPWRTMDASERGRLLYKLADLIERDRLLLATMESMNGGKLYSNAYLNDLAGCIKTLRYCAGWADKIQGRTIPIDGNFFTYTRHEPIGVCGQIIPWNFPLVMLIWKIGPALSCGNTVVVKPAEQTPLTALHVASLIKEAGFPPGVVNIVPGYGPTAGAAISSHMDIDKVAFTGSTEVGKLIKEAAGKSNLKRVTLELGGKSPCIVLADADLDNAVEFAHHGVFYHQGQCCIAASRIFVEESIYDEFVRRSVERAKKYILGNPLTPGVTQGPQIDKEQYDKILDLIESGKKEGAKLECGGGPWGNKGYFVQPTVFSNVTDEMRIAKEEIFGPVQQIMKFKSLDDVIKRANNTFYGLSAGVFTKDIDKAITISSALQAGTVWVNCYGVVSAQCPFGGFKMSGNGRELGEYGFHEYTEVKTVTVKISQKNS
HttQ103 aggreg: inhibitors of mutant huntingtin aggregate formation in PC12 cells; PC12 HttQ103-GFP aggregates, Acumen cytometry, 40 h; Potency, µM (series often up to 46.1 µM), actives largely listed as inhibitors; actives 1.1% (n = 220,000); AID 1688; further: nearly all actives have a fitted effect of over 60% in size
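Aggregates are detected as GFP objects 1–25 µm with signal 6 STDEV over background in lysates of induced PC12 cells. These carry Huntingtin exon 1 with 103 glutamines fused to GFP under an ecdysone promoter; compounds titrated.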
HPGD inh: HPGD (human) dehydrogenase inhibition; P15428; purified HPGD, NADH fluorescence kinetic, PGE2 substrate; Potency, µM, hits mostly inhibitors; actives 4.3% (n = 150,000); active means well fitted inhibition curve with a large enough effect, not every such curve was filed as active; inconclusive means small, poorly fitted or top-dose-only effect, or another doubt; inactive means no such curve, though single readings can be large or run the other way
Target sequence (P15428 whole entry, looked up): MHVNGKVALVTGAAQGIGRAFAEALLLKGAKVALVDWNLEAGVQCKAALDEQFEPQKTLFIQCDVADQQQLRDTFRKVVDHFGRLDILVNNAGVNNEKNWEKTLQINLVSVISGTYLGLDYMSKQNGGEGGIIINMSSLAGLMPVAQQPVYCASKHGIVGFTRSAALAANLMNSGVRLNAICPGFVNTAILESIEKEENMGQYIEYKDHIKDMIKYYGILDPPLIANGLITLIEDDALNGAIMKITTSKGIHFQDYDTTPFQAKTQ
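NADH formation kinetics: reaction with 30 uM PGE2 and 1 mM NAD+ (final), 20 nM enzyme, Tris-HCl pH 8 with Tween 20, after 15 min compound preincubation at room temperature. Fluorescence change, last versus first of five reads.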
PNC inhibitor: inhibitors of perinucleolar compartment assembly; actives 3.1% (n = 140,000); PC3M PTB-GFP, PNC prevalence imaging, 16 h; hits give low values; activity change (PNC), negative = inhibition, % at 10 µM;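 active means readout at or below -70, meaning at least 70% loss of cells showing the perinucleolar compartment, a nuclear body marking cancer cells; inconclusive means readout between -30 and a set limit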
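Read-out is percentage of cells bearing a perinucleolar compartment, from automated 20x imaging of fixed, Hoechst-stained PC3M PTB-GFP cells. Cells were seeded 4 h, then exposed 16 h to compound (23 nl of library stock) in duplicate plates.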
HTT cytoprotect: protects HTT-Q103 PC12 cells, measured by ATP | Potency, µM (series often up to 56.4 µM), hits mostly activators | PC12 HTT-Q103 induced, cytoprotection, ATP luminescence, 40 h | actives 0.14% (n = 230,000); further: nearly all actives have a fitted effect of over 45% in size
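Readout: ATPlite luminescence (ATP level). Model: stable PC12, inducible Htt exon1 Q103-GFP. Inducer: tebufenozide, 100 nM final. Compounds: dose series. No G418 in medium.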
Hits are given with their value; . = inactive; ? = inconclusive; / = no result shown; [ ] = remark or other dose. This is a sample that favours compounds with a hit; in the whole collection about 11% have one here. Unless noted, the call rests on the fitted dose curve; in most records, active means well fitted curve in the direction sought with a large enough effect; inconclusive means small, poorly fitted or top-dose-only effect, or another doubt; inactive means no such curve, though single readings can be large; an effect the other way counts as inactive or inconclusive.

SMILES	CBFb-RUNX1 inh	ALDH1A1 inh	HttQ103 aggreg	HPGD inh	PNC inhibitor	HTT cytoprotect
NS(=O)(=O)c1ccc(NC(=O)C2COc3ccccc3O2)cc1 (centres undefined)	.	.	.	.	.	.
Cc1cc(S(=O)(=O)N(C)CCc2ccccc2)ccc1-n1cnnn1	.	?	.	/	.	.[10 µM]
Cc1ccc(O)c(N=Cc2cc(Cc3ccccc3)cc([N+](=O)[O-])c2O)c1	?	14.1µM	.[9.22 µM]	/	/	.[1.9 µM]
CC(C)c1ccc(/C=C2\C=C(c3ccc4ccccc4c3)OC2=O)cc1	/	.[13.5 µM]	/	.	/	.[10 µM]
Cc1cc(C(F)F)n2ncc(C(=O)NC3CCCCCC3)c2n1	.	13µM	.	22µM	.	.[10 µM]
O=C(NCCc1ccccc1)C1CCCN(S(=O)(=O)c2cccc3nonc23)C1 (centres undefined)	.	.	.	.	.	.
CC(C)(CCc1nc2ccccc2[nH]1)C(=O)O	/	.[13.5 µM]	/	.	/	.[10 µM]
CC(=O)Nc1nonc1NC(C)=O	.	.	.	.	.	.[10 µM]
Nc1nc(N)nc(COc2ccccc2)n1	.	.	.	/	/	/
COc1ccc(-c2nc3cnc(OC)nc3n(Cc3cccc(OC)c3)c2=O)cc1	/	?	/	?	/	.
CCOCCCNC(=O)CN1C(=O)CSc2ccccc21	.[2.36 µM]	.	.	.	.	.
COc1ccc(/C(N)=N/OC(=O)CCCc2ccccc2)cc1OC	?	.	.	.	.	.[10 µM]
COc1cc([N+](=O)[O-])cc(/C=N/NC(=O)C(C)Nc2ccccc2C)c1O (centres undefined)	/	.	12.6µM	.	.	.[10 µM]
C=CC1=C2C=C(C3CC3)N(C3CCCCC3)C=C2C(=O)C(C)(OC(=O)c2ccco2)C1=O (centres undefined)	.[13.1 µM]	.[13.5 µM]	/	.	/	.[10 µM]
Cc1ccc(S(=O)(=O)N2CCCC2C(=O)NC2=NCCS2)cc1 (centres undefined)	.	.	.	.	.	.
CCn1nnnc1SCC(=O)c1cc(OC)ccc1OC	.	14µM	.	.	.	.
O=C(CSCc1ccco1)c1cccs1	.	?	.	16µM	.	.
Cc1ncc(CC(=O)n2cc(C(=O)c3cc(F)ccc3O)cn2)s1	.	7.9µM	.	.	.	.
CC(NCc1ccc2c(c1)OCO2)C(=O)NC1CCCCC1 (centres undefined)	.	35µM	.[9.22 µM]	/	/	.[10 µM]
O=C(Cn1cc(SCc2cccc(Cl)c2)c2ccccc21)N1CCOCC1	.	7.5µM	.	.	.	.[10 µM]
COC(=O)C1(C(=O)OC)CC2=CCC3C(=O)N(c4ccccc4)C(=O)C3C2Cc2ccccc2[C@@H]1C[N+](=O)[O-] (some centres undefined)	.	.	/	.	/	?
CN(C)S(=O)(=O)N1CCC(Oc2ccc(C(=O)NCC(C)(C)CO)cc2)CC1	.	.	.[9.22 µM]	/	/	.[10 µM]
Cn1ccnc1SCC(=O)c1ccc(O)cc1	.	?	.[9.22 µM]	/	/	.[10 µM]
CC(=O)Nc1ccc(S(=O)(=O)NC2=C(N3CCN(Cc4ccccc4)CC3)C(=O)c3ccccc3C2=O)cc1	?	15.8µM	.	.	?	.
Cc1noc(NC(=O)c2ccccc2)c1C#N	.	10µM	.	.	.	.[10 µM]
SMILES	CBFb-RUNX1 inh	ALDH1A1 inh	HttQ103 aggreg	HPGD inh	PNC inhibitor	HTT cytoprotect
COc1ccc(N2CC(C)Cn3c2nc2c3c(=O)n(Cc3ccccc3)c(=O)n2C)c(OC)c1 (centres undefined)	.	31.6µM	.	/	/	.
c1ccc(-c2nnc(CSc3nnc(-c4cccs4)o3)o2)cc1	.	?	.	16µM	.	.[10 µM]
O=C1c2ccccc2C(O)N1Cc1ccc2c(c1)OCO2 (centres undefined)	.	.	.	15.8µM	.	.
CC(Nc1ccc2c(c1)OCCO2)C(=O)N1c2ccccc2CC1C (centres undefined)	.	.	.	/	/	.
COC(=O)C(CCSC)NC(=O)c1cc2c(n(-c3ccccc3)c1=O)CC(C)(C)CC2=O (centres undefined)	.	28.2µM	.	.	.	.[10 µM]
O=C(N/N=C/c1ccc(F)cc1)c1sccc1OCc1ccc(F)cc1	.	.	?	.	.	.
Cc1ccc(C(C)C)c(OCc2ccc(C(=O)N/N=C/c3ccc(O)c(O)c3)cc2)c1	.	.	.	?	-124	/
CC(C)(C)C(=O)CC1(O)C(=O)N(Cc2ccccc2)c2ccccc21 (centres undefined)	.	7.08µM	.	.	.	.[10 µM]
CCN1C(C)=C(C(=O)OC)C(c2ccccc2)N2C(=O)[C@](O)(C(=O)OC)CC(C(C)=O)=C12 (some centres undefined)	.[13.1 µM]	.[13.5 µM]	/	/	/	.[10 µM]
COc1cccc(C(=O)NC(=S)Nc2ccc3c4c(cccc24)CC3)c1	.	14µM	.	.	.	.
CC(=O)CCc1oc2ccc(C)cc2c1-c1ccccc1	.	/	.[9.22 µM]	/	/	.[10 µM]
CCCCCCOc1ccc(C(CC(N)=O)C(=O)O)cc1 (centres undefined)	.	.	.[9.22 µM]	/	/	.[10 µM]
CN(CC(=O)NCc1ccco1)S(=O)(=O)c1cccc2cccnc12	.	.	.	.	.	.
CCN(CC)S(=O)(=O)c1cc(NS(=O)(=O)c2cccc(Cl)c2Cl)ccc1C	.	7.9µM	.	.	.	.[10 µM]
COc1ccc(-c2nc(-c3ccccc3)[nH]c(=O)c2C#N)cc1	.	.	.	20µM	.	.
N#C/C(=C1\C(=O)Nc2c(Cl)cc(Cl)cc21)c1nnc2n1CCCCC2	.	3.5µM	.	.	?	.
CC(=O)NNC(=O)c1cc2sccc2s1	.	.	.[9.22 µM]	/	/	.[10 µM]
Cc1ccc(S(=O)(=O)NCc2ccc3c(c2)cc(C)n3C)cc1	.	20µM	.	.	?	.[10 µM]
N#Cc1cccc(NC(=O)N2CC[C@@]3(CCCN(C(=O)c4cnccn4)C3)C2)c1	/	?	/	.	/	.
Nc1cc(=O)[nH]c(SCC(=O)Nc2cccc(Cl)c2)n1	.	.	.	.	.	.
O=C(NCc1ccco1)c1cc2nc(-c3ccc4c(c3)OCO4)cc(C(F)(F)F)n2n1	.	?	.	?	?	.[10 µM]
COC(=O)c1ccc(CC(=O)c2c(C)cc(O)cc2O)o1	.	28µM	.	/	.	.
O=C(O)c1cccc(-c2ccc(/C=N/NC(=O)c3cccnc3)o2)c1	.	?	.	?	-83	.[10 µM]
C[C@@]12C[C@H](O)C3[C@H](CCC4=CC(=O)CC[C@]43C)[C@H]1CC[C@@H]2c1csc(N)n1 (some centres undefined)	/	2µM	/	.	/	/
O=C(CNC(=O)c1ccccc1F)NCCOc1ccccc1Cl	.	.	.	.	.	.[10 µM]
C/C(=N\N=C1\NC(=O)CC(C(=O)O)S1)c1cccs1 (centres undefined)	.	.	.	.	-106	.
Cc1ccc(OCC(=O)Sc2ccc(C)cc2)cc1	.	.	.	?	.	.
S=c1nc(-c2cc(Cl)ccc2Cl)[nH][nH]1	?	6.3µM	.	/	/	?
O=C(CN1CCN(CC(=O)Nc2ccccc2C(F)(F)F)CC1)Nc1ccccc1F	.	25.1µM	.	.	?	.[10 µM]

High-throughput results from PubChem BioAssay.
